Data as given in the supplement of paper PMC10849652.
Of roughly 7,900 targets only a part is listed; those with a hit were picked by preference. About 0.6% of all pairs of compound and target were hits. Values without a mark were called inactive.

compound: C[C@@H]1COCCN1C2=NC(=NC(=C2)C3(CC3)S(=O)(=O)C)C4=C5C=CNC5=CC=C4; assay: log2 fold change, soluble protein after heating vs DMSO (PISA); higher = thermal stabilisation; K562 cells, 10 uM, 30 min; active = over 0.2 and 3.5 SD of the protein, either way, in both replicates (recomputed)
In short: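 K562 cells at 2×10^6 cells/mL were given 10 μM compound for 30 min. Aliquots then went through 3 min of heating across 48°C-58°C, were pooled, and were extracted in PBS with 0.5% NP-40 at 4°C, and the supernatant after 21,000xg for 90 min was quantified by TMTpro 16plex LC-MS/MS with channel sums equalised. Thermal stability relative to control samples, from duplicates, is given as log2 fold change.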

UniProt Q9UK59, sequence (Q9UK59 whole entry, looked up): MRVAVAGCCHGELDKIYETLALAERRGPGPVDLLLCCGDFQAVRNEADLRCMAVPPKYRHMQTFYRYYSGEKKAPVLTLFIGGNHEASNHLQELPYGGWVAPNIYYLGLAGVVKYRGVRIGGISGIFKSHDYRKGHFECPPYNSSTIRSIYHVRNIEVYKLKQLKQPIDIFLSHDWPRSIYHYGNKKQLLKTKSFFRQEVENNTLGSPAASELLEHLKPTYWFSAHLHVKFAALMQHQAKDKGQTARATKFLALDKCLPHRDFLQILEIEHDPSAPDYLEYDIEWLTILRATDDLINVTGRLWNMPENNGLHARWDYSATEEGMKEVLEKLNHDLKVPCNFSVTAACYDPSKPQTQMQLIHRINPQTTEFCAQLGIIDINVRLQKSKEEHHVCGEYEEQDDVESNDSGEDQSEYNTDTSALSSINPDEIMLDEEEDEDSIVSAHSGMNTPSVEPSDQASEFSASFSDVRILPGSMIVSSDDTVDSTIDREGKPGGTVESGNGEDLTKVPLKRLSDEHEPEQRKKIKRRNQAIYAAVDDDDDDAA
UniProt Q9C073, sequence (Q9C073 whole entry, looked up): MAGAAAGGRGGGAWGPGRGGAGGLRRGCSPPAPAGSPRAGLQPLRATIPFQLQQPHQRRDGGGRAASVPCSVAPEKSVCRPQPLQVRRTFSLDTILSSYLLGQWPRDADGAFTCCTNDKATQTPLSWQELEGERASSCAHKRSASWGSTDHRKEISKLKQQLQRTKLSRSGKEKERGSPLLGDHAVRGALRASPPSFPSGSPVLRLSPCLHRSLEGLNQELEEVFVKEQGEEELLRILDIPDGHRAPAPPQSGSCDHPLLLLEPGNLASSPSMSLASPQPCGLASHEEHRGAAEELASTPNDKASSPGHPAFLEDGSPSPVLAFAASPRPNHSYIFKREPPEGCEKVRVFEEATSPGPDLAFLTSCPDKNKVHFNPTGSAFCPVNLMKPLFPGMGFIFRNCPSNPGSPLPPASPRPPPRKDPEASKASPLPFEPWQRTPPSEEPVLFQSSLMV
UniProt P50402, sequence (P50402 whole entry, looked up): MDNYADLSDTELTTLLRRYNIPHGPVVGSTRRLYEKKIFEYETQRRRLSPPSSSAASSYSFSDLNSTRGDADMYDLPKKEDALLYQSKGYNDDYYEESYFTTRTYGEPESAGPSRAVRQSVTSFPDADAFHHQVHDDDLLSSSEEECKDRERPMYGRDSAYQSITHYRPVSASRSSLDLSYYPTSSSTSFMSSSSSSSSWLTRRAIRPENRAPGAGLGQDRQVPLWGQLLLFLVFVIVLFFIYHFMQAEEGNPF
UniProt Q9UBM7, sequence (Q9UBM7 whole entry, looked up): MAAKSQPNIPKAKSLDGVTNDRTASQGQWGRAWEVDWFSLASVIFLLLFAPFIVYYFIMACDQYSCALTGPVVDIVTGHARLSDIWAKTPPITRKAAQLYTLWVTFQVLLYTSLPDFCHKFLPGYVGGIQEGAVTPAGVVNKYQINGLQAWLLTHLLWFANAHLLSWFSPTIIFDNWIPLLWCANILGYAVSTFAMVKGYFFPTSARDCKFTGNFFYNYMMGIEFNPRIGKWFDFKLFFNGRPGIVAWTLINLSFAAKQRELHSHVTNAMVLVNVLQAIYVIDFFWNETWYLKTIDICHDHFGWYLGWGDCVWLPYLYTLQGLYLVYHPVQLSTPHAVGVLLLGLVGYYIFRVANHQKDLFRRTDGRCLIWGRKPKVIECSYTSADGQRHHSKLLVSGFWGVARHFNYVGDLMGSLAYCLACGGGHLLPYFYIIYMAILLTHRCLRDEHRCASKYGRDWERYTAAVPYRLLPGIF
UniProt Q8N5C7, sequence (Q8N5C7 whole entry, looked up): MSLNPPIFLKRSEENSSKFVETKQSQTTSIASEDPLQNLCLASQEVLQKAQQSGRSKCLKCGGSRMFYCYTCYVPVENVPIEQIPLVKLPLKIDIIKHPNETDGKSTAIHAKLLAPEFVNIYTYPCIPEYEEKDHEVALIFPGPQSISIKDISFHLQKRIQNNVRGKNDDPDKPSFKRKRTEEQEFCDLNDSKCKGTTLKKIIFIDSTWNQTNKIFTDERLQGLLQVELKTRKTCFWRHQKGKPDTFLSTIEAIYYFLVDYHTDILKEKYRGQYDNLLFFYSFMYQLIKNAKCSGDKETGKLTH
UniProt O75071, sequence (O75071 whole entry, looked up): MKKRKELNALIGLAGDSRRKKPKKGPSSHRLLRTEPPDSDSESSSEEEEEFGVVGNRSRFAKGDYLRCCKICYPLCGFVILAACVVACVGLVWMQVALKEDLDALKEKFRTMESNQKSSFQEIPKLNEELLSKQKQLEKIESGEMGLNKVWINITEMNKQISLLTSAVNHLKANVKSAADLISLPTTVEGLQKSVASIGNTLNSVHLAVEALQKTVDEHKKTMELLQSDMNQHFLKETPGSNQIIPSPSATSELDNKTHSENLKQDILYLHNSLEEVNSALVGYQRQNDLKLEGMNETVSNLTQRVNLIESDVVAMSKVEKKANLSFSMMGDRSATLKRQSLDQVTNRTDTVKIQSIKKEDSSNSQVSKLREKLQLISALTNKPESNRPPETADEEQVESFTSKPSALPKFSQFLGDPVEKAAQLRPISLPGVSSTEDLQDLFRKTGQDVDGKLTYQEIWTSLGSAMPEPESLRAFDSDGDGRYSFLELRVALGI
UniProt Q96EV8, sequence (Q96EV8 whole entry, looked up): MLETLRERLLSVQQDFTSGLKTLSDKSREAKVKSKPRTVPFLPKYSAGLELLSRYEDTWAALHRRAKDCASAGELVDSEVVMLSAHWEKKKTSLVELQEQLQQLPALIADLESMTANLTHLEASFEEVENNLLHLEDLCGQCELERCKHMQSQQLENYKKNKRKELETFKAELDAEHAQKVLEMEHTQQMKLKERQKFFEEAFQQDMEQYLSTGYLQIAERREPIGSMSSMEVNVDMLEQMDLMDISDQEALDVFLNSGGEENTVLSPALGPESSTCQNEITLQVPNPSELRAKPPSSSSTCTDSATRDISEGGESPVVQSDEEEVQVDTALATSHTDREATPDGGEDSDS
UniProt Q16531, sequence (Q16531 whole entry, looked up): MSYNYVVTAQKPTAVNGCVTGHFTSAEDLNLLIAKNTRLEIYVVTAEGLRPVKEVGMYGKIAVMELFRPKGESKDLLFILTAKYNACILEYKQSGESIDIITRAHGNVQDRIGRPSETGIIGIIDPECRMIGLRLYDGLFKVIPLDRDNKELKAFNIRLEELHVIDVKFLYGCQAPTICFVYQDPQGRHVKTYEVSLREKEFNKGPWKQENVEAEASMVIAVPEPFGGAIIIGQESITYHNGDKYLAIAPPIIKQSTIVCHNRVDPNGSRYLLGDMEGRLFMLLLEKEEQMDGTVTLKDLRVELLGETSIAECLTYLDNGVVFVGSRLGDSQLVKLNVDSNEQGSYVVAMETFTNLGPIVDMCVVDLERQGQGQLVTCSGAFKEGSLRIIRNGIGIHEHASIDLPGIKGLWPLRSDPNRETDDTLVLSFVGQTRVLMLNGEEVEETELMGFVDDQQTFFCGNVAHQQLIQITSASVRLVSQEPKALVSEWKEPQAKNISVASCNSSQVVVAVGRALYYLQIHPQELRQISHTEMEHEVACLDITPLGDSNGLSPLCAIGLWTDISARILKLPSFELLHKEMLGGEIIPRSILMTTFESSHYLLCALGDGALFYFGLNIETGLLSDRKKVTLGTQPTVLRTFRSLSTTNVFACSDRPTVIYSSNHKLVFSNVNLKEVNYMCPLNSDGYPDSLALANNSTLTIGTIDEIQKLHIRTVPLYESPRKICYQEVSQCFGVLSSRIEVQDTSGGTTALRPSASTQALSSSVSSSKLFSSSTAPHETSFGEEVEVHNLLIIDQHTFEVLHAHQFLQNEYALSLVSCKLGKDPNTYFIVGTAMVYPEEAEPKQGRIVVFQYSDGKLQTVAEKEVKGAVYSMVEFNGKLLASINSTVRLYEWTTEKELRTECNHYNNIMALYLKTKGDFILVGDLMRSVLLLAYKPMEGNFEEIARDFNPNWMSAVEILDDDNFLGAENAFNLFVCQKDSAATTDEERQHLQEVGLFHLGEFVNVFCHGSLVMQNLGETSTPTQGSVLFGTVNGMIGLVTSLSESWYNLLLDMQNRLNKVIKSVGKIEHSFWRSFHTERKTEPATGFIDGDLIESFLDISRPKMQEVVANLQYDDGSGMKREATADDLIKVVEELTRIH
UniProt Q9NZN4, sequence (Q9NZN4 whole entry, looked up): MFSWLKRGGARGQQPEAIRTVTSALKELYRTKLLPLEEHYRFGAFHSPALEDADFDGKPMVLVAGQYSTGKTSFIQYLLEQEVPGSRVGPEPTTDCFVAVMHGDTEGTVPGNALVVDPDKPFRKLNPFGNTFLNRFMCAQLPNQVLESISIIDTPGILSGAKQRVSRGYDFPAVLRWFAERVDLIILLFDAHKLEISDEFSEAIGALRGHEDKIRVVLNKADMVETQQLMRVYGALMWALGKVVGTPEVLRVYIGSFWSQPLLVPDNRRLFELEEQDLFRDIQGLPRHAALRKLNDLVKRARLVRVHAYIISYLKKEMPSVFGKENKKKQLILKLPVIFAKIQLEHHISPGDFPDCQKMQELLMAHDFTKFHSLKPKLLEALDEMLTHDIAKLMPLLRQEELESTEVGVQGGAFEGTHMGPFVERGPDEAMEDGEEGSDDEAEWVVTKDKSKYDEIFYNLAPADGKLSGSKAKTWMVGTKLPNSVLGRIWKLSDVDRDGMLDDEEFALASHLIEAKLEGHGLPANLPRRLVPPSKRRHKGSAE
UniProt Q9NWS6, sequence (Q9NWS6 whole entry, looked up): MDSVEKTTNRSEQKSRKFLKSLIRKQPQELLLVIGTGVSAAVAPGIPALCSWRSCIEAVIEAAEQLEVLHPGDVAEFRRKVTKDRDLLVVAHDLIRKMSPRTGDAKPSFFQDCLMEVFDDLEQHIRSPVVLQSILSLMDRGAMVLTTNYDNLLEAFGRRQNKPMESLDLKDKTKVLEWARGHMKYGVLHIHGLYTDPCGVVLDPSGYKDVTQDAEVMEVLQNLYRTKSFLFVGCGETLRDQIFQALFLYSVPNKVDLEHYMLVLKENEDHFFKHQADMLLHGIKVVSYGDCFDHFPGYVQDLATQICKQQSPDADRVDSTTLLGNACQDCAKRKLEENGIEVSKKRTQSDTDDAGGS

Target | log2 fold change
DAG1 (UniProt Q14118) | 0.132
DHX40 (UniProt Q8IX18) | -0.003
EDC4 (UniProt Q6P2E9) | 0.003
FAM118A (UniProt Q9NWS6) | 0.044
DTNBP1 (UniProt Q96EV8) | 0.079
DDX46 (UniProt Q7L014) | 0.185
EED, A0A5F9ZI63 | -0.047
FAM117A (UniProt Q9C073) | -0.013
DNTTIP2 (UniProt Q5QJE6) | -0.051
EEA1 (UniProt Q15075) | -0.014
DBR1 (UniProt Q9UK59) | 0.061
DOHH (UniProt Q9BU89) | 0.287
CTSA (UniProt P10619) | 0.002
DTYMK (UniProt P23919) | 0
DAB2 (UniProt P98082) | 0.049
EXTL2 (UniProt Q9UBQ6) | 0.014
DDOST (UniProt P39656) | -0.065
DDX39A (UniProt O00148) | 0.079
DTWD1 (UniProt Q8N5C7) | 0.061

Target | log2 fold change
DHFR (UniProt P00374) | -0.015
DPYSL2 (UniProt Q16555) | -0.09
CTSV (UniProt O60911) | 0.099
EFCAB14 (UniProt O75071) | 0.083
CTNNB1 (UniProt P35222) | -0.087
EIF4G1 isoform 8 (UniProt Q04637) | -0.206
ERCC2 (UniProt P18074) | -0.046
DPH5 isoform 5 (UniProt Q9H2P9) | 0.072
ELOC (UniProt Q15369) | 0.279 (active)
DNAH10 (UniProt Q8IVF4) | -0.003
CUEDC2 (UniProt Q9H467) | 0.026
FAM50A (UniProt Q14320) | 0.026
DHCR7 (UniProt Q9UBM7) | -0.085
DDB1 (UniProt Q16531) | 0.026
EMD (UniProt P50402) | 0.019
EHBP1L1 (UniProt Q8N3D4) | -0.005
EHD2 (UniProt Q9NZN4) | 0.077
DHCR24 (UniProt Q15392) | 0.076
DCTN1 isoform 4 (UniProt Q14203) | 0.015
